# Results as given in PubChem BioAssay (NCI).
# About 79,000 compounds went through this panel and 15% of them were active in at least one assay; those are over-represented in the sample as a whole. Unmarked numbers belong to inactive results. Active and inactive are the calls of the source. Rule as the data show it: active = growth inhibition above about 70%; inactive = the rest.
# Legend:
# [1] = NCI Yeast Anticancer Drug Screen. Data for the rad50 strain (AID 155);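 also: 0% = growth of vehicle-only cultures of the same strain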; conditions: S. cerevisiae rad50 strain growth inhibition, active compounds read high
# In short: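 Relative growth inhibition (compound vs vehicle) was measured in yeast with a defined repair-gene alteration.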
# [2] = NCI Yeast Anticancer Drug Screen. Data for the mec2-1 strain (AID 157); conditions: S. cerevisiae mec2-1 strain, active compounds read high
# In short: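 Growth inhibition is read against vehicle-treated controls after compound exposure of the mec2-1 yeast strain, which is defective in DNA damage repair or cell cycle control.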
# [3] = NCI Yeast Anticancer Drug Screen. Data for the sgs1 mgt1 strain (AID 161);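 also: 0% = growth of cultures given vehicle only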; conditions: S. cerevisiae sgs1 mgt1 strain, active compounds read high
# In short: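 Yeast cells carrying a defined DNA-repair defect were exposed to test compounds. Growth inhibition was measured relative to vehicle-treated controls.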
# [4] = NCI Yeast Anticancer Drug Screen. Data for the cln2 rad14 strain (AID 165);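 also: 0% = growth equal to vehicle treated cultures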; conditions: S. cerevisiae cln2 rad14 strain, active compounds read high
# In short: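 Growth inhibition, relative to vehicle-treated controls, is the read-out. The test organism is a yeast strain with defined genetic alterations, cln2 rad14.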
# [5] = NCI Yeast Anticancer Drug Screen. Data for the bub3 strain (AID 167); conditions: S. cerevisiae bub3 mutant strain, active compounds read high
# In short: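 Screening used yeast with an engineered genetic alteration affecting cell cycle control. Compound-exposed cultures were compared with vehicle cultures, and reduced growth was taken as inhibition.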
# [6] = NCI Yeast Anticancer Drug Screen. Data for the mlh1 rad18 strain (AID 175); conditions: S. cerevisiae mlh1 rad18 strain growth inhibition, active compounds read high
# In short: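 Cells of a genetically altered yeast strain, deficient in DNA damage repair, were treated with compound. Their growth was then compared with that of vehicle-treated cultures to give inhibition.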
# [7] = at 5.0 µM (retest, dose inferred, filed as 0.5)
# [8] = at 50.0 µM (retest, dose inferred, filed as 5.0)
SMILES,"growth inhibition [1, 7] [%]","growth inhibition [1, 8]",growth inhibition ([1]; at 50.0 µM),"growth inhibition [2, 7] [%]","growth inhibition [2, 8]",growth inhibition ([2]; at 50.0 µM),"growth inhibition [3, 7] [%]","growth inhibition [3, 8]",growth inhibition ([3]; at 50.0 µM),"growth inhibition [4, 7] [%]","growth inhibition [4, 8]",growth inhibition ([4]; at 50.0 µM),"growth inhibition [5, 7] [%]","growth inhibition [5, 8]",growth inhibition ([5]; at 50.0 µM),"growth inhibition [6, 7] [%]","growth inhibition [6, 8]",growth inhibition ([6]; at 50.0 µM)
Cc1scnc1C(C#N)(c1ccccc1)c1ccccc1,9,97% (active),98.5% (active),4,98% (active),98.5% (active),4,98% (active),98.7% (active),8,98% (active),98.5% (active),9,97% (active),98.8% (active),7,97% (active),98.5% (active)
Cc1cc(C=Nc2ccccc2)c(O)c2ncccc12,19,96% (active),98.8% (active),10,95% (active),99.3% (active),15,98% (active),94.9% (active),8,98% (active),83.7% (active),0,98% (active),99.1% (active),14,99% (active),99.2% (active)
CCOC(=O)C1=C(C)NC(C)=C(C(=O)OCC)C1c1c(-c2ccccc2)noc1C,23,84% (active),6.6%,7,62%,-2.3%,18,69%,2.2%,0,40%,-3.5%,1,70% (active),0.85%,2,61%,11.9%
CCOC(=O)C(Cc1ccc(O)c(C=O)c1)NC(C)=O (configuration not stated),-13,7%,-19.7%,-9,20%,-7.45%,-22,2%,0.3%,3,39%,-8.75%,-1,3%,0.05%,-7,-10%,-1.55%
CN(C)C(=S)N1C(=S)N(c2ccccc2)C(=Nc2ccccc2)C1=Nc1ccccc1,-25,-4%,49.4%,-9,-11%,-23.6%,-3,-12%,-5%,-18,-12%,-18.3%,-13,-8%,-30.1%,-20,-24%,-7.7%
ClC1CC[N-]CC1.ClC1CC[N-]CC1.[Cl][Pt+2]([Cl])([Cl])[Cl],50,96% (active),89.5% (active),42,98% (active),90.9% (active),58,98% (active),90.2% (active),36,98% (active),87.4% (active),64,98% (active),93% (active),35,96% (active),91.7% (active)
CN(C)C=C1C(Cl)=C(C=O)CC(C=O)=C1Cl,2,24%,12.3%,3,26%,23.1%,3,36%,63.7%,-2,3%,40.3%,-2,9%,18.5%,0,-12%,89.5% (active)
N=Cc1cc([N+](=O)[O-])ccc1O,-5,94% (active),96.8% (active),-1,98% (active),93% (active),-2,93% (active),98.5% (active),16,95% (active),94.5% (active),-20,96% (active),71.3% (active),12,98% (active),98.2% (active)
Cn1nc(-c2ccc3c(c2)OCO3)[n+]([O-])c2c(=O)n(C)c(=O)nc1-2,-2,79% (active),99.2% (active),-7,97% (active),99.7% (active),0,98% (active),99.5% (active),-6,97% (active),98.2% (active),-8,96% (active),99.4% (active),-7,97% (active),99.5% (active)
